MITF inh: inhibitors of MITF, primary screen, MITF inhibitor project, cell-based, luminescence; AID 2240, 2010; inhibition, % (concentration not given with the values); TRPM1 promoter luciferase, 24 h; hit rate 0.28% among 37,000; in the data active means inhibition above about 85%; inconclusive means no clear call, values can overlap the other calls; inactive means below about 68%;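 further: human melanocyte line stably carrying TRPM1 promoter luciferase reporter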
Hedgehog inh: Hedgehog pathway signaling inhibitors, primary screen, luminescence, Shh-LIGHT2 cells, Gli-luciferase. Shh-LIGHT2 Gli-luciferase reporter, 30 h. inhibition, % (concentration not given with the values). hit rate 2.1% among 22,000;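 active means mean inhibition across valid replicates above about 65%, limit read from the data; inconclusive means mean under the limit, yet half or more replicates past it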;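 further: pathway switched on by Shh-conditioned medium diluted 1 in 25 in low serum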
NOMO-1 viab: NOMO-1 AML cell viability reduction, primary screen, STK33 inhibitor project, CellTiter-Glo luminescence; NOMO-1 AML viability, 72 h; inhibition, % (no concentration beside the values); hit rate 7.5% among 37,000; in the data active means inhibition above about 80%; inconclusive means no clear call, values can overlap the other calls
* = called active by the depositor; ? = inconclusive; nt = no result shown. An excerpt weighted towards active compounds, which were near 7.9% of everything screened.

SMILES	MITF inh	Hedgehog inh	NOMO-1 viab
CC(C)NC(=O)Nc1ccc2c(c1)CC(=O)N([C@H](C)CO)C[C@@H](C)[C@@H](CN(C)Cc1ccccc1)O2	-6.6	8.9	14.2
COc1cccc(C(=O)Nc2cccc(OC(C)C(=O)c3cccc(Cl)c3)c2)c1 (stereo not given)	31.6	nt	19.3
C[C@H](CO)N1C[C@H](C)[C@H](CN(C)Cc2ccc(C(=O)Nc3ccccc3N)cc2)Oc2ccc(NC(=O)Cc3cn(C)c4ccccc34)cc2CC1=O	6.0	nt	127.0*
CCOC(=O)c1cnc2c(OC)cccc2c1N1CCC2(CC1)OCCO2	6.7	-15.6	38.5
C[C@H]1CN([C@@H](C)CO)C(=O)Cc2cc(NC(=O)Nc3ccccc3)ccc2O[C@H]1CN(C)Cc1ccc(-c2ccccc2)cc1	-16.8	-31.8	-21.1
COc1ccc(CN(C)C[C@H]2Oc3ccc(NC(=O)Nc4cccc5ccccc45)cc3CC(=O)N([C@@H](C)CO)C[C@H]2C)cc1	4.4	-0.7	19.5
Cc1cc(C(=O)Nc2cccc3c2O[C@@H](CN(C)C(=O)Nc2ccc4c(c2)OCO4)[C@@H](C)CN([C@H](C)CO)C3=O)n(C)n1	-29.0	-23.1	9.7
COc1ccc(CN2C(=O)C(O)(CC(=O)c3c(C)n[nH]c3C)c3ccccc32)cc1OC (stereo not given)	0.4	nt	28.5
C[C@H](CO)N1C[C@H](C)[C@H](CN(C)S(=O)(=O)c2ccc(F)cc2)Oc2ccc(NC(=O)Nc3ccc4c(c3)OCO4)cc2CC1=O	28.3	-55.1	126.3*
C[C@@H]1CN([C@@H](C)CO)C(=O)c2cccc(NC(=O)CCCCCC(=O)Nc3ccccc3N)c2O[C@H]1CN(C)S(=O)(=O)c1ccc(Cl)cc1	-8.9	nt	94.6*
COc1ccc(NC(=O)Nc2ccc3c(c2)CC(=O)N([C@H](C)CO)C[C@H](C)[C@H](CN(C)Cc2ccc(-c4ccccc4)cc2)O3)cc1	-1.5	-21.7	59.5
C[C@@H]1CN([C@@H](C)CO)C(=O)c2cccc(NC(=O)Nc3ccc(C(F)(F)F)cc3)c2O[C@H]1CN(C)C(=O)Nc1cccc2ccccc12	39.8	-150.4	106.0*
O=C(Nc1sc2c(c1C(=O)NCc1ccco1)CCCC2)c1ccc([N+](=O)[O-])cc1	12.3	nt	14.8
C[C@@H]1CN([C@H](C)CO)C(=O)Cc2cc(NC(=O)Nc3cccc4ccccc34)ccc2O[C@@H]1CN(C)Cc1ccc(-c2ccccc2)cc1	-0.2	20.4	94.0*
CS(=O)(=O)N(CC(=O)Nc1ccccc1Br)c1cc(Cl)c(Cl)cc1Cl	6.2	nt	8.7
CNC(=O)N(Cc1cccnc1)Cc1ccccc1Cl	-2.9	-0.5	32.1
CC1CCC(C(C)C)C(=O)/C1=C/c1ccc(N(C)C)cc1 (stereo not given)	-32.8	nt	62.9
C[C@H]1CN([C@@H](C)CO)C(=O)Cc2cc(NC(=O)C3CC3)ccc2O[C@H]1CN(C)C(=O)Nc1cccc2ccccc12	6.6	-8.1	14.6
Cc1[nH]c2ccccc2c1C(=O)CSc1nnc2ccccn12	-92.4	nt	-17.8
C[C@@H]1CN([C@@H](C)CO)C(=O)c2cc(NS(=O)(=O)c3ccc(Cl)cc3)ccc2O[C@H]1CN(C)Cc1ccc(Oc2ccccc2)cc1	43.4	19.7	108.8*
COc1ccc(S(=O)(=O)Nc2cccc3c2O[C@H](CN(C)C)[C@H](C)CN([C@@H](C)CO)C3=O)cc1	-6.8	15.5	2.5
C[C@@H]1CCCCO[C@@H](CN(C)CC2CCCCC2)[C@@H](C)CN([C@H](C)CO)C(=O)c2cc(NC(=O)c3ccccc3)ccc2O1	27.2	nt	116.8*
CSCCC(Nc1ncnc2sc3c(c12)CCCC3)C(=O)O (stereo not given)	-11.8	nt	-4.6
C[C@H](CO)N1C[C@H](C)[C@H](CN(C)Cc2ccc(C(F)(F)F)cc2)Oc2ccc(NC(=O)Nc3ccc(C(F)(F)F)cc3)cc2C1=O	23.7	nt	39.0
Cc1ccc(S(=O)(=O)Nc2ccc3c(c2)CC(=O)N([C@H](C)CO)C[C@H](C)[C@H](CN(C)Cc2ccc(Oc4ccccc4)cc2)O3)cc1	12.7	-22.0	110.5*
SMILES	MITF inh	Hedgehog inh	NOMO-1 viab
C[C@H]1CN([C@@H](C)CO)C(=O)c2cccc(NC(=O)c3ccc(-c4nccs4)cc3)c2O[C@H]1CN(C)Cc1ccc(-c2ccccc2)cc1	-4.9	18.7	58.1
Cc1ccc(S(=O)(=O)Nc2ccc3c(c2)C(=O)N([C@@H](C)CO)C[C@H](C)[C@@H](CN(C)Cc2ccc(C(=O)Nc4ccccc4N)cc2)O3)cc1	29.0	nt	65.1
Cc1cc(S(=O)(=O)Nc2ccc(C(=O)O)cc2)c(C)c(S(=O)(=O)c2ccc(Cl)cc2)c1	7.2	nt	18.8
COc1ccc(CN(C)C[C@H]2Oc3c(NC(=O)Nc4ccc(C(F)(F)F)cc4)cccc3C(=O)N([C@@H](C)CO)C[C@H]2C)cc1	-2.6	-29.7	49.9
C[C@@H]1CN([C@H](C)CO)C(=O)Cc2cc(NC(=O)Nc3cccc4ccccc34)ccc2O[C@H]1CN(C)Cc1ccccc1	7.8	12.9	8.0
CSC(=NC#N)/N=c1/nc(SC)n(C)n1C	-4.2	5.5	-5.5
Cc1cc(OCC(=O)Nc2ccc(O)c(-c3nc4ccccc4o3)c2)ccc1Cl	41.8	nt	107.3*
CCOC(=O)CC1=Nn2c(nnc2-c2cccs2)SC1	1.3	15.9	-3.4
C[C@@H]1CCCCO[C@H](CN(C)Cc2ccc(C(=O)O)cc2)[C@@H](C)CN([C@H](C)CO)C(=O)c2cc(NC(=O)C3CCCCC3)ccc2O1	-2.9	-59.1	15.2
C/C=C(\C)C(=O)O[C@@H]1C(C)=C2[C@H]3OC(=O)[C@](C)(O)[C@]3(O)[C@H](OC(=O)C(C)CC)C[C@@](C)(OC(C)=O)[C@@H]2[C@H]1OC(=O)CCCCCCC (stereo not given in full)	nt	99.0*	nt
Cc1ccc(CC(c2nc3ccccc3[nH]2)C(C)c2nc3ccccc3[nH]2)cc1 (stereo not given)	63.1	nt	90.9*
C[C@@H]1CN([C@H](C)CO)C(=O)c2cccc(NC(=O)CCCCCC(=O)Nc3ccccc3N)c2O[C@@H]1CN(C)S(=O)(=O)c1ccc(Cl)cc1	20.6	nt	94.6*
COc1ccc(C)cc1NC(=O)CN(c1ccc(Br)c(C)c1)S(C)(=O)=O	15.1	nt	8.8
CCN(CC(=O)Nc1ccccc1C)S(=O)(=O)c1ccc(Br)cc1	15.4	nt	17.9
Cc1ccc(S(=O)(=O)N(C)C[C@H]2Oc3ccc(NS(=O)(=O)c4ccc(F)cc4)cc3C(=O)N([C@H](C)CO)C[C@@H]2C)cc1	-15.0	nt	19.9
C[C@@H]1CN([C@H](C)CO)C(=O)c2cccc(NC(=O)CCCCCC(=O)Nc3ccccc3N)c2O[C@@H]1CN(C)Cc1ccc(C(F)(F)F)cc1	16.2	nt	114.6*
O=C(CC1(O)C(=O)Nc2ccc(Br)cc21)c1ccc(NS(=O)(=O)c2ccccc2)cc1 (stereo not given)	14.4	nt	25.3
CCn1c(SCC(=O)Nc2cccc(Br)c2)nnc1-c1ccc(C)cc1	46.3	nt	34.1
C[C@H](CO)N1C[C@H](C)[C@H](CN(C)Cc2ccncc2)Oc2ccc(NC(=O)Nc3cccc4ccccc34)cc2CC1=O	10.3	43.7	124.7*
COC(=O)c1sc(=S)sc1C(=O)OC	-10.3	8.5	95.8*
Cc1nc(N)nc(CSc2ccccc2)n1	-25.5	-36.5	27.1
COc1ccc(NC(=O)CSc2nc3c(cc2C#N)C(=O)CCC3)cc1	-15.8	nt	-7.8
COC(=O)C(C)Sc1nc(N2CCOCC2)nc(N2CCOCC2)n1 (stereo not given)	-28.0	nt	21.7

Bioassay records deposited in PubChem by Broad Institute.
